Sampled rows, rich in hits. Any-hit rate of the full collection: about 3.6%.
BoNT F protease: BoNT/F light chain protease inhibitors, primary screen, biochemical, flow cytometry, MLPCN library; Botulinum neurotoxin type F light chain protease (Clostridium botulinum); Multiplex microsphere protease cleavage assay; inhibition, % at 10 µM; actives 0.22% (n = 360,000); AID 588497, 2011; in the data active = inhibition above about 35%, passing the limit was not always enough; inconclusive = no clear call, values can overlap the other calls; note: plate controls were buffer without enzyme for full effect and enzyme alone for no effect
Autofluor counter: compound fluorescence in toxin protease inhibitor counterscreen; compound autofluorescence counterscreen, microsphere flow cytometry; hits give high values; fluorescence intensity (test concentration not listed); actives 3.1% (n = 360,000); AID 624483; in the data active = fluorescence intensity above about 16000; inconclusive = no clear call, values can overlap the other calls
Anthrax LF prot: Bacillus anthracis LF protease inhibitors, primary screen, biochemical, multiplex microsphere, MLPCN library | Lethal factor (Bacillus anthracis), P15917 | inhibition, % at 10 µM | multiplex microsphere protease cleavage assay | actives 0.12% (n = 360,000); note: plate controls were buffer without enzyme for full effect and enzyme alone for no effect
BoNT-A LC inh2: BoNT/A light chain protease inhibitors, primary screen, biochemical, flow cytometry, MLPCN library | Botulinum neurotoxin type A light chain protease (Clostridium botulinum A str. ATCC 3502) | multiplex microsphere protease substrate cleavage | inhibition, % at 10 µM | actives 0.17% (n = 360,000); note: plate controls were buffer without enzyme for full effect and enzyme alone for no effect
MazF activator: activators of E. coli MazEF toxin-antitoxin RNase, primary screen, biochemical, fluorescence, uHTS; actives 0.32% (n = 350,000); FAM/BHQ RNA-DNA oligo cleavage fluorescence, 5 h; AID 504720, 2011; activation, % at 20 µM; in the data active = activation above about 50%
Target sequence (P0AE70 whole entry, looked up): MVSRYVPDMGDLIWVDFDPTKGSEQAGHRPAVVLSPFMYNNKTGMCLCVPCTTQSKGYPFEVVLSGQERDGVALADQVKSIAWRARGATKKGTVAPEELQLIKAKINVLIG
* marks the source's active call; other numbers are inactive results; u = inconclusive; x = not tested or not shown. Cut-off read from the data, not from the text of the source, unless noted: active = inhibition above about 30%; inconclusive = no clear call, values can overlap the other calls; inactive = below that.

SMILES	BoNT F protease	Autofluor counter	Anthrax LF prot	BoNT-A LC inh2	MazF activator
COc1ccc(-c2nnn(CC(=O)N(CC(=O)NCCC(C)C)c3ccccc3)n2)cc1OC	5	21028*	3	3	4
Cc1cccc(NC(=O)COC(=O)c2c(-c3ccccc3)noc2C)c1	8	3789	-7	0	5
CC(=O)Nc1ccc(S(=O)(=O)N2CCN(C(=O)c3cccnc3)CC2)cc1	-4	23558*	-3	-1	5
CCOC(=O)C1C(=O)NC(SC)=C(C#N)C1c1ccccc1F (stereo not given)	1	22567*	-2	0	3
O=C(c1cc2ccccn2n1)N1CCN(c2cccc(C(F)(F)F)c2)CC1	0	20114*	0	0	-14
CCOc1cccc(-c2nn3c(-c4ccco4)nnc3s2)c1	2	23209*	0	0	10
CN=C1SC(CC(=O)Nc2ccccc2F)C(=O)N1C (stereo not given)	-2	5395	3	-1	0
CC(=O)Oc1cc2cccc(OC(C)=O)c(=O)c2c(OC(C)=O)c1OC(C)=O	-10	5104	-16	-2	214*
CN(Cc1nc2ccccc2c(=O)[nH]1)C(=O)c1ccc(S(=O)(=O)N(C)C)cc1	1	20390*	1	1	16
O=C(Nc1c[nH]c(=O)[nH]c1=O)c1ccc2c(c1)C(=O)N(c1cccc([N+](=O)[O-])c1)C2=O	4	5147	-4	0	7
O=C(NCCC1=CCCCC1)c1ccc(Cl)c(S(=O)(=O)N2CCOCC2)c1	3	15742	-2	2	-7
O=C(Nc1nc(-c2ccc(Br)cc2)cs1)c1cccnc1	2	4447	0	0	-56
CCCCCC(=O)Nc1c(-c2cccs2)c(=O)c2ccccc2n1C	-1	16847*	2	-1	-12
C/C(CC(=O)NCc1ccco1)=N\NC(=O)Cc1ccc(-c2ccccc2)cc1	31	2537	0	3	79*
CN(C)Cc1cn(CCC(=O)O)c2ccccc12	-6	24504*	1	-1	1
Cn1nc(C(F)(F)F)c(/C=N/OC(=O)c2ccc(Cl)cc2)c1Cl	-10	5777	-12	0	-1
O=C(CC1C(=O)NCCN1C(=O)Nc1ccccc1)Nc1ccc2c(c1)OCCO2 (stereo not given)	-5	16409*	-3	0	-6
Cc1nnc(SCC(=O)NNC(=O)c2ccco2)s1	1	5701	-3	0	0
Cc1ccc(OCc2cc(C(=O)NCC(C)(C)N3CCOCC3)no2)cc1C	12	u	3	-2	-6
Cc1ccc(-n2nc(C(=O)O)cc2-c2ccccc2)cc1	-7	22097*	-2	-4	-1
Cc1cc(C(=O)NNc2ccc(C(C)C)cc2)n(C(C)(C)C)n1	-2	4301	-2	-1	7
COc1cc(OC)c(NC(=S)Nc2cc(Cl)cc(Cl)c2)cc1Cl	0	2685	-2	-1	60*
CC(C)CCOc1ccc(C(=O)NCCC(=O)N2CCOCC2)cc1	6	21240*	-12	4	0
CC(C)CNC(=O)CSc1nc2nn(-c3ccccc3)c(=O)c-2c2n1CCCCC2	-1	4942	-2	-1	-4
COc1ccc(S(=O)(=O)Nc2ccccc2OC)cc1C	-7	6268	-4	-1	3
SMILES	BoNT F protease	Autofluor counter	Anthrax LF prot	BoNT-A LC inh2	MazF activator
CC(C)Oc1cc(F)ccc1-c1cc(C(=O)NCc2cccnc2)[nH]n1	2	3933	1	-1	x
CCOc1cc(S(=O)(=O)n2cc(-c3ccc(F)cc3)c(N)n2)cc(OCC)c1OCC	-9	2809	-2	1	1
Cc1cc(C(=O)CN(Cc2ccc(F)cc2)S(=O)(=O)c2ccc3c(c2)OCCO3)c(C)n1C	-4	20608*	-3	u	-1
O=C1CC(N2CCN(c3cccc(C(F)(F)F)c3)CC2)C(=O)N1c1ccccc1F (stereo not given)	-3	3123	-7	-1	0
Nc1nc2nc(-c3ccc(Cl)cc3)cc(C(F)(F)F)n2n1	-3	11283	-1	3	3
COc1ccc(N2CCN(C(CNC(=O)COc3ccccc3)c3ccco3)CC2)cc1 (stereo not given)	0	5534	2	-2	-2
C[C@@H]1CN([C@H](C)CO)S(=O)(=O)c2ccc(Br)cc2O[C@H]1CN(C)C(=O)Nc1ccccc1	-3	3566	0	0	5
COc1ccc(-c2nc3ccc(Br)cn3c2Cc2cccc(Cl)c2)cc1OC	-7	6815	13	9	x
O=C1C2CC=CCC2C(=O)N1c1ccc(OCC(O)Cn2nnc3ccccc32)cc1 (stereo not given)	-9	25583*	-4	-5	-2
Cc1cccc(-c2cc3nc(-c4ccccc4)cc(=O)n3[nH]2)c1	17	2855	17	0	6
O=[N+]([O-])c1ccc(/C=C/C2=NN(c3ccccc3)C(c3ccco3)C2)cc1 (stereo not given)	66*	34435*	40*	57*	-22
CCn1c(CSc2nc3ccccc3s2)nnc1SCC(=O)NCC(=O)OC	-1	20468*	-3	0	-7
CCOc1cc(NC(=S)NCCOC)c(OCC)cc1NC(=O)c1ccco1	-2	2231	-1	0	5
Cc1ccc(C)c(CSc2nnc([C@@H](N)C(C)C)o2)c1	-4	16262*	2	0	-2
CC(C)C(=O)Nc1cccc(C(=O)NCCc2ccc(S(N)(=O)=O)cc2)c1	13	20300*	-1	u	8
CCCCN1CNC(=S)N(c2cc(C)ccc2C)C1	-2	21773*	0	0	-2
O=C(CSc1ncn[nH]1)N1CCN(S(=O)(=O)c2ccc(Cl)cc2)CC1	-3	21069*	-2	-3	4
CCn1c(SCC(=O)Nc2nc(C)c(C)s2)nnc1-c1cccnc1	-6	17323*	-1	-5	-6
Cc1ccc(-n2[nH]c(C)c(C=Nc3ccc4[nH]c(=O)[nH]c4c3)c2=O)cc1	-6	2153	-2	1	7
COC(=O)[C@@]12CCCN1[C@H](c1ccc(-c3cccc(Cl)c3)cc1)[C@H]1C(=O)N(C)C(=O)[C@H]12	-2	3957	6	0	-2
CCCCNC(=O)Nc1ccccc1C(=O)Nc1ccc(OC)cc1	5	2230	-1	0	-5

Screening data as filed in PubChem.
